These results are taken from PubChem BioAssay AID588683 (Broad Institute, 2011).

Potency and affinity values are given separately. Values without a mark were called inactive. How the calls were made is not given here.

For the experiment, the target named is Kelch-like ECH-associated protein 1 (Homo sapiens) + Nuclear factor erythroid 2-related factor 2 (Homo sapiens) (UniProt Q14145+Q16236). Kind of experiment: disruptors of Keap1 binding to Nrf2 peptide – biochemical, fluorescence polarization, cherry-picked samples, dose response (AID 588683).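 Further: Kelch domain of Keap1 binding a fluorescein-labelled 9mer Nrf2 peptide; more negative means stronger inhibition of peptide binding.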 Particulars: plate reader; series mostly up to 26 µM; activity change, negative = inhibition: at the top concentration.
Chain of Kelch-like ECH-associated protein 1 (Homo sapiens) + Nuclear factor erythroid 2-related factor 2 (Homo sapiens) (Q14145 whole entry, looked up, the tested form may be a part): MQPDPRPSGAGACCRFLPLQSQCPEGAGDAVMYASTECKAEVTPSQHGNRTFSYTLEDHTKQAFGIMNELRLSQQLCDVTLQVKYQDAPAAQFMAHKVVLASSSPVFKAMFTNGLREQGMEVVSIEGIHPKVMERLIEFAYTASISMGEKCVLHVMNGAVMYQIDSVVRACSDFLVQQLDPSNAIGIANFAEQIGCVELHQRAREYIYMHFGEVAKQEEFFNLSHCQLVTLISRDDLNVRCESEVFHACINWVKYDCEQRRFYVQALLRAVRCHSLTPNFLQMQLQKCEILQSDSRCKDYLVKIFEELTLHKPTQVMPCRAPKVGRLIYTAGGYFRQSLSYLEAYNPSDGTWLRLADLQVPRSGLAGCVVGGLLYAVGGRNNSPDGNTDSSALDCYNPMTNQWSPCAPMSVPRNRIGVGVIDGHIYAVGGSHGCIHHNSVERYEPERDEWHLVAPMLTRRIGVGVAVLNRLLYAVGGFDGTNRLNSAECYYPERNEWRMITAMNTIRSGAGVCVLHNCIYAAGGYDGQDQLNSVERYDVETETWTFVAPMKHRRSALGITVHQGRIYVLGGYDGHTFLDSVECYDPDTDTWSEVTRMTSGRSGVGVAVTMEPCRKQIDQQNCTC
Chain of Kelch-like ECH-associated protein 1 (Homo sapiens) + Nuclear factor erythroid 2-related factor 2 (Homo sapiens) (Q16236 whole entry, looked up, the tested form may be a part): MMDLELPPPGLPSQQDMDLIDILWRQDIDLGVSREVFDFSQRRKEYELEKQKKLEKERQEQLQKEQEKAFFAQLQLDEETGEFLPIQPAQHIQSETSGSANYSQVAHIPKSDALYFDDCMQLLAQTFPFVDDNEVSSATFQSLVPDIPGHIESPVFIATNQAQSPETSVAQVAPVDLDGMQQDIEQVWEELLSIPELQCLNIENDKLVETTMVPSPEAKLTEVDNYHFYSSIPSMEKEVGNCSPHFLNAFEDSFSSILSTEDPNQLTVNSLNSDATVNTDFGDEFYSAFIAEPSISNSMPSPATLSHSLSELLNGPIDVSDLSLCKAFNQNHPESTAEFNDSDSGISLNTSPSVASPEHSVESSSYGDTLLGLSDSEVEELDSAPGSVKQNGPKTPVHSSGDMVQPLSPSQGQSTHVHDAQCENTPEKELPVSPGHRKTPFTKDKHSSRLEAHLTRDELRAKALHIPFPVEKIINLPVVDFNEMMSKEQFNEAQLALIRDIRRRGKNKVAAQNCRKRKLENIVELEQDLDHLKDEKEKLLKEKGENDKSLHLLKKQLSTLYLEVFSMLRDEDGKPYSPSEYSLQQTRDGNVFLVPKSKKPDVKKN
Regarding `CC1=CC(=C2N=C(c3ccccc3)OC2=O)C=C(C)O1`, the “activity change, negative = inhibition” value is 107%.
In the case of `Cc1ccc(-c2nc3sc(C#N)c(N)n3c(=O)c2C#N)cc1` it was 64.5%; in that of `COc1ccc(Nc2nc3ccccc3nc2-n2nc(C)cc2C)cc1`, -0.148%; in that of `O=C(COC(=O)c1cccnc1Cl)Nc1ccc(N2CCCCC2)cc1`, -0.322%.
The result for `O=c1[nH]c2cc(C(F)(F)F)ccc2n1-c1cc(C(F)(F)F)ccc1O` reads -8.84%; that for `COc1ccc(N=Nc2nc3ccc(Br)cc3n2C)cc1`, -21.9%; that for `Cc1ccc(C(=O)N/C(=C\c2ccc(-c3ccccc3[N+](=O)[O-])o2)C(=O)NCCCN(C)C)cc1`, -4.73%.
As for `O=C(CCN1C(=O)/C(=C/c2ccco2)SC1=S)Nc1ccc(O)cc1C(=O)O`, the “activity change, negative = inhibition” value was 4.28%.
Regarding `Cc1ccc(-n2nnnc2SCC(=O)c2c(N)n(C3CC3)c(=O)[nH]c2=O)cc1`, the “activity change, negative = inhibition” value is 3.48%.
In the case of `Oc1ccc2c(c1)OCC1(O)Cc3cc(O)c(O)cc3C21` (stereo not drawn), the “activity change, negative = inhibition” value is -8.58%.
The result for `O=C(NCCOCc1ccc(Cl)cc1)c1ncn[nH]1` reads -12.4%; that for `CC(=O)Nc1ccc2c(c1)N(C(=O)CN(C)C)c1ccccc1CC2`, -6.21%.
On to `Cc1ccc(C2=CC(c3cccs3)n3nnnc3N2)cc1` (stereo not drawn), for which the “activity change, negative = inhibition” value is 2.17%.
Take `COC(=O)N/N=C/c1cn(Cc2ccccc2Cl)c2ccccc12`: the “activity change, negative = inhibition” value is -4.96%.
In the case of `OC(Cc1ccncc1)(c1ccccc1)c1ccccc1` it was -9.67%; in that of `O=C(CSC1=NNC(c2ccccn2)S1)Nc1cccc(Cl)c1` (stereo not drawn), -5.02%; in that of `c1ccc(-n2ncc3c(NCC4CCCO4)ncnc32)cc1` (stereo not drawn), -14.1%.
In the case of `CN1CC=C2C(C#N)=C(N)C(C#N)(C#N)C(c3ccsc3)C2C1` (stereo not drawn) it was -0.634%.
In the case of `CCCCC(CC)C(=O)Oc1ccc(O)c(C(C)(C)C)c1` (stereo not drawn) it was -6.25%.
With `CC1(C)CC(=O)C2=C(C1)OC(N)=C(C#N)C2c1cc2c(cc1[N+](=O)[O-])OCO2` (stereo not drawn), the “activity change, negative = inhibition” value is -12%.
For the compound `COc1cccc(C2=CC(c3cccs3)n3nnnc3N2)c1` (stereo not drawn), the “activity change, negative = inhibition” value is -16.2%.
Regarding `CCOc1ccc(NC(=O)COC(=O)CCN2C(=O)C3CC=CCC3C2=O)cc1OCC` (stereo not drawn), the “activity change, negative = inhibition” value was -10.6%.
For `CCOC(=O)c1ccc2ncc(C(=O)OCC)c(NCCN(C)C)c2c1`, the “activity change, negative = inhibition” value is -6.02%.
In the case of `O=c1[nH]c(/C=C/c2cccc3ccccc23)nc2ccccc12` it was 11.9%.
`Clc1ccc(-c2noc(CN3CCOCC3)n2)cc1`: the “activity change, negative = inhibition” value was -5.41%.
Consider `O=C(NNc1cc(Cl)ccc1Cl)c1cccs1`, for which the “activity change, negative = inhibition” value is 0.801%.
The result for `Oc1cc(NCCN2CCOCC2)cc2cccnc12` reads -2.56%.
`COc1ccc(/C=c2\s/c(=C(/C#N)C(=O)NCc3ccco3)n(-c3ccccc3)c2=O)cc1`: the “activity change, negative = inhibition” value is 5.04%.
As to `COc1ccc(NS(=O)(=O)c2ccc(F)c(Cl)c2)cn1`, the “activity change, negative = inhibition” value was -13.4%.
Regarding `O=C(Cc1ccc(S(=O)(=O)N2CCOCC2)s1)Nc1nc2c(s1)CCCC2`, the “activity change, negative = inhibition” value was 1.26%.
Regarding `CCOC(=O)C(C)(C)N(Cc1ccccc1C)S(=O)(=O)c1ccc(Cl)c([N+](=O)[O-])c1`, the “activity change, negative = inhibition” value is -14.5%.
On to `COc1cc2c3nnc(-c4ccc(F)cc4)c-3cn(Cc3ccccc3F)c2cc1OC`, for which the “activity change, negative = inhibition” value was 129%.
For `COc1cc(NC(=O)CSc2nc3cc(C)ccc3cc2C)c(C(=O)O)cc1OC`, the “activity change, negative = inhibition” value was -2.64%.
For the compound `CCC(=O)c1cn(CC(=O)Nc2ccc(OC)cc2)c2ccccc12`, the “activity change, negative = inhibition” value was 2.85%.
In the case of `O=C(NC1(O)C(=O)c2ccccc2C1=O)c1c(Cl)cccc1Cl` it was 11.9%.
In the case of `N#CCCN(CCC#N)C(=O)C1c2ccccc2Oc2ccccc21` it was 0.566%; in that of `Cn1c(SCC(=O)c2cc(Cl)c(Cl)s2)nnc1-c1ccco1`, -16.1%.
In the case of `CN1/C(=C\C=C(/C#N)C(=O)Nc2ccc(Cl)cc2)C(C)(C)c2ccccc21` it was 19.3%.
